From PubChem BioAssay (EPA / NIEHS)
Results filed as inconclusive are left out. Activity calls are given as the source filed them. Rule for the calls: active = hit-call score of the fitted dose curve at least 0.9, where 1 is the maximum; inconclusive = response in the unintended direction; inactive = score below 0.9.

What follows are compounds tested against Cellular tumor antigen p53 (Homo sapiens) (UniProt P04637) (assay: TOX21_p53_BLA_p4_ratio: Tox21 HCT-116 p53 Agonism Beta-lactamase Assay, Ratio, Phase 4 (AID 2283601)).
Procedure, shortened: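 Signal is the blue/green (460nm/530nm) ratio of cleaved versus uncleaved CCF4-AM substrate, read after 2 h substrate loading. Cells were HCT116 carrying the p53-responsive beta-lactamase reporter, dosed 16 h at 37C, 5% CO2; CellTiter-Glo measured in parallel.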

Cellular tumor antigen p53 (Homo sapiens), sequence (P04637 whole entry, looked up): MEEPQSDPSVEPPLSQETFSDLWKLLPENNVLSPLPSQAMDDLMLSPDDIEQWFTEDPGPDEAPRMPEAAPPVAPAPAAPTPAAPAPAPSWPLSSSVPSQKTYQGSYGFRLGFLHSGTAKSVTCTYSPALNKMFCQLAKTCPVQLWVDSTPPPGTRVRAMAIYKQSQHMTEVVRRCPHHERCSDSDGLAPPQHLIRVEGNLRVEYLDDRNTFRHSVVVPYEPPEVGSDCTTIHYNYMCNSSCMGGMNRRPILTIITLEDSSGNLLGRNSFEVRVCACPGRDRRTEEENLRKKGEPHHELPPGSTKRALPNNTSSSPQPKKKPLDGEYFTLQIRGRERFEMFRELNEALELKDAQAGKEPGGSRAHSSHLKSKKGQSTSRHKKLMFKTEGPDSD

Structure (SMILES)	outcome	AC50
Clc1ccc(C(Cl)(Cl)Cl)c(Cl)c1	inactive	
C=CCN1CC[C@]23CCCC[C@H]2[C@H]1Cc1ccc(O)cc13	inactive	
CCCC1CCCCN1 (stereo not drawn)	inactive	
C1CCC2CCCCC2C1 (stereo not drawn)	inactive	
CCC(=O)O[C@@](Cc1ccccc1)(c1ccccc1)[C@@H](C)CN(C)C	inactive	
O=C([O-])c1ccccn1.O=C([O-])c1ccccn1.O=C([O-])c1ccccn1.[Cr+3]	inactive	
Nc1ccccc1-c1ccccc1	inactive	
CCCCCCC(=O)O[C@H]1CC[C@H]2[C@@H]3CC[C@H]4CC(=O)C=C(C)[C@]4(C)[C@H]3CC[C@]12C	inactive	
Cc1ccc(Cl)c(O)c1	inactive	
COc1ccc(OC)c([C@@H](O)[C@H](C)N)c1	inactive	
CC(C)(C)C(=O)C(Cl)Cl	inactive	
O=C1C(=O)c2cccc3cccc1c23		9.63 µM (active)
C=C1CC[C@@]2(O)[C@H]3Cc4ccc(O)c5c4[C@@]2(CCN3CC2CC2)[C@H]1O5	inactive	
O=[N+]([O-])c1cccc2cccnc12	inactive	
NC(=S)c1c(Cl)cccc1Cl	inactive	
CC(C)(C#N)C(C)(C)C#N	inactive	
CC(N)Cc1ccc(O)cc1 (stereo not drawn)	inactive	
C[C@]12CC[C@H]3[C@@H](CCC4=CC(=O)CC[C@@H]43)[C@@H]1CC[C@@H]2OC(=O)CCc1ccccc1	inactive	
CCCC[N+]1(C)[C@@H]2CC(OC(=O)[C@H](CO)c3ccccc3)C[C@H]1[C@@H]1O[C@@H]12 (stereo partly drawn)	inactive	
O=C1CC(=O)NC(=O)N1	inactive	
BrCC(Br)(Br)Br	inactive	
CCCCC1C(=O)NC(=O)N(C2CCCCC2)C1=O (stereo not drawn)	inactive	
[O]=[Cr](=[O])([OH])[O][Cr](=[O])(=[O])[OH]		13.6 µM (active) [middle of 4 runs]
CCOC(=O)C(Cl)C(C)=O (stereo not drawn)	inactive	
CC(=O)O[C@H]1CC[C@H]2[C@@H]3CCC4=CC(=O)CCC4=C3C=C[C@]12C	inactive	

The compounds below were run against PGR (gene 5241) (UniProt P06401) (assay: TOX21_PR_BLA_Followup_Antagonist_ratio: Tox21 HEK293 Progesterone Receptor (PR) Antagonism Beta-lactamase Follow-Up Assay, Ratio (AID 2283934);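 note: PR-UAS-bla HEK293T cells stimulated with 1 nM R5020 agonist for 16 hr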).
Procedure, shortened: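 Cells are plated, rested 6 hr, then dosed with test compound in DMSO and challenged with 1 nM promegestone. After 16 hr incubation, substrate loading for 2 h at room temperature precedes fluorescence reading; viability is measured in the same wells.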

PGR (gene 5241), sequence (P06401 whole entry, looked up): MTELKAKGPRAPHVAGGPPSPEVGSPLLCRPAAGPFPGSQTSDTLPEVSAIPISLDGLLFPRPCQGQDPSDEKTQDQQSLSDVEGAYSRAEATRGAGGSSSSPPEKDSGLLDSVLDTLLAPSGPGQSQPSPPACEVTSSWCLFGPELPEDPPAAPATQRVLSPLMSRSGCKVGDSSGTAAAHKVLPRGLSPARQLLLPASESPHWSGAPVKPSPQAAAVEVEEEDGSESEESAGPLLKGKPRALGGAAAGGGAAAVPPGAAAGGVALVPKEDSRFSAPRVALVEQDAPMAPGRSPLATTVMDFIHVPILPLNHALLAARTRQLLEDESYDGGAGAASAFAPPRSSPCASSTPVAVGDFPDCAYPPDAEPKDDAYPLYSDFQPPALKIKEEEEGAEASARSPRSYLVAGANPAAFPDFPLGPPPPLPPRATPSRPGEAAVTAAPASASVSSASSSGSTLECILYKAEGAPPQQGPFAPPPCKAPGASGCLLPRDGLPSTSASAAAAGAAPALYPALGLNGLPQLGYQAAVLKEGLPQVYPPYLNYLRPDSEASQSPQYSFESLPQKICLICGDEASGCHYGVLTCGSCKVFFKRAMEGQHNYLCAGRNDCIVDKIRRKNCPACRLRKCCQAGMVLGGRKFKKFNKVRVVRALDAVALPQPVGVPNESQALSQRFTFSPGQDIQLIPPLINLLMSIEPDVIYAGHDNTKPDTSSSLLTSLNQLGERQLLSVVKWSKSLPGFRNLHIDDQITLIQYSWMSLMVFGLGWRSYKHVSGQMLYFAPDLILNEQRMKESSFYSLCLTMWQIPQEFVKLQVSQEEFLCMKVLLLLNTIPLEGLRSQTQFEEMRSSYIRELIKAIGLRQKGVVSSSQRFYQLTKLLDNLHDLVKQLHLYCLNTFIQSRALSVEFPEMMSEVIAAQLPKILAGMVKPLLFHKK

Structure (SMILES)	AC50	outcome
CCC1COC(Cn2cncn2)(c2ccc(Cl)cc2Cl)O1 (stereo not drawn)	60.3 µM (active)	
C[C@]12CC[C@H]3[C@@H](CCC4=CC(=O)CC[C@@H]43)[C@@H]1CC[C@@H]2OC(=O)CCc1ccccc1		inactive
C=C1C[C@@H]2[C@H](CC[C@]3(C)C(=O)CC[C@@H]23)[C@@]2(C)C=CC(=O)C=C12	23 µM (active)	
